Experimental data: PubChem BioAssay (NCI)
Compounds without any hit were thinned out: in the full panel of roughly 79,000, 15% have a hit. Calls of active or inactive are those of the source. Rule as the data show it: active = growth inhibition above about 70%; inactive = the rest.

Assay: NCI Yeast Anticancer Drug Screen. Data for the rad14 strain (AID 159);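 also: 0% = growth of vehicle-treated control cultures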
Details: S. cerevisiae rad14 strain growth inhibition, active compounds read high
Protocol: Growth inhibition of yeast strains with defined genetic alterations is measured as a screen for potential anti-cancer activity. Selected strains with alterations in DNA damage repair or cell cycle control were exposed to compounds and growth inhibition was measured relative to vehicle treated controls. The strain used in this assay is rad14

| SMILES | growth inhibition (at 1.2 µM) | growth inhibition (at 3.7 µM) | growth inhibition (at 11.0 µM) | growth inhibition (at 33.0 µM) | growth inhibition (at 100.0 µM) |
| --- | --- | --- | --- | --- | --- |
| CC(C)C(C)/C=C\C(C)C1CCC2C3=CC=C4CC(O)CCC4(C)C3CCC21C (stereo not given) | -1% (inactive) | 6% (inactive) | 1% (inactive) | -2% (inactive) | 27% (inactive) |
| CCCCCCN(CCCCCC)CC(O)c1ccnc2ccc(OC)cc12 (stereo not given) | -2% (inactive) | -3% (inactive) | -4% (inactive) | -5% (inactive) | 63% (inactive) |
| COc1cccc(/C=N/C(/N=C/c2cccc(OC)c2O)c2cccc(OC)c2O)c1O | 1% (inactive) | 6% (inactive) | 19% (inactive) | 73% (active) | 99% (active) |
| NC(=O)c1c([N+](=O)[O-])cc(C(F)(F)F)cc1[N+](=O)[O-] | 2% (inactive) | 0% (inactive) | 0% (inactive) | 0% (inactive) | 1% (inactive) |
| O=[N+]([O-])/C=C/c1cc(Cl)c(/C=C/[N+](=O)[O-])cc1Cl | 25% (inactive) | 68% (inactive) | 93% (active) | 97% (active) | 92% (active) |
| O=C(Nc1ccc(Cl)cc1)Nc1nnc2nc(C(C(=O)c3cccc([N+](=O)[O-])c3Cl)c3nc4nnc(NC(=O)Nc5ccc(Cl)cc5)n4[nH]c3=O)c(=O)[nH]n12 | 0% (inactive) | -3% (inactive) | 0% (inactive) | 1% (inactive) | 56% (inactive) |
| Nc1nc(N)c2nc(CNc3ccc(C(=O)NC(CCC(=O)O)C(=O)O)cc3F)cnc2n1 (stereo not given) | 0% (inactive) | -19% (inactive) | 0% (inactive) | 54% (inactive) | 82% (active) |
| OC1(c2ccccc2)CCCc2ccc(Cl)cc21 (stereo not given) | 1% (inactive) | -1% (inactive) | -1% (inactive) | 17% (inactive) | 99% (active) |
